Screening data: PubChem, National Center for Advancing Translational Sciences (NCATS)
TDP1 inh: TDP1 (human) enzyme inhibition. actives 0.28% (n = 350,000). Potency, µM (titrated, usually from 130 µM), for the others: at the highest dose activity change, negative = inhibition, hits mostly inhibitors. Q9NUW8. recombinant TDP1, AlphaScreen DNA substrate cleavage. AID 485290; also: nearly all actives have a fitted effect of over 40% in size
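Signal: AlphaScreen proximity between streptavidin donor and anti-FITC acceptor beads on intact substrate. Reaction: Tdp1 1 nM, substrate 15 nM final, 5 min RT after 15 min compound preincubation.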
GCN5L2 inh: GCN5L2 (KAT2A) acetyltransferase inhibition; Potency, µM (series often up to 58.9 µM), for inactives: at the highest dose activity change, negative = inhibition, actives largely listed as inhibitors; GCN5L2 HAT assay, ThioGlo1 CoA-SH fluorescence; Q92830; actives 0.21% (n = 390,000)
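Compounds, pin-transferred from DMSO stocks, meet 20nM GCN5L2 for 15 min before the reaction begins with H3(1-25) peptide (75uM) and acetyl-CoA (70uM). Thiol-reactive ThioGlo1 reports CoA release over 20 min at room temperature.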
PLK1 PBD block: PLK1 (human) polo-box domain binding inhibition | P53350 | Plk1 PBD binding of FITC phosphopeptide, fluorescence polarization | Potency, µM, for inactives: max response, negative = inhibition, usual class: inhibitors | actives 2.8% (n = 360,000) | AID 720504; also: series mostly up to about 57 µM; nearly all actives have a fitted effect of over 65% in size
Target sequence (P53350 whole entry, looked up, the tested form may be a part): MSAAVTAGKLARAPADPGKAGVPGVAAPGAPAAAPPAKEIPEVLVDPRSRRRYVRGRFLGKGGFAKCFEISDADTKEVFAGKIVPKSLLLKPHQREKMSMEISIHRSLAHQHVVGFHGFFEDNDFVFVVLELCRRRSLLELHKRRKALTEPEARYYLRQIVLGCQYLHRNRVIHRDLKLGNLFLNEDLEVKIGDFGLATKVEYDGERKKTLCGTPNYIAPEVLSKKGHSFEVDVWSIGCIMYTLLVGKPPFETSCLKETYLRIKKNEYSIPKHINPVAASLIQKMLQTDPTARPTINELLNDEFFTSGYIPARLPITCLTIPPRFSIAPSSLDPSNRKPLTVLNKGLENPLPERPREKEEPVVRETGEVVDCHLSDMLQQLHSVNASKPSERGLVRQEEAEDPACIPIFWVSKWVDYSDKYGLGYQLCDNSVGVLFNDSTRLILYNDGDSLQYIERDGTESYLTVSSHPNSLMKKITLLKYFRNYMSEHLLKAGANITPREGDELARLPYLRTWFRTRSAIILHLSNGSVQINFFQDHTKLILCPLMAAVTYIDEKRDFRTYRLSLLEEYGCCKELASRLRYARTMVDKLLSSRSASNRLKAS
VDR inhibitor: vitamin D3 receptor (human) inhibition; P11473; VDR-SRC2-3 peptide fluorescence polarization, 2 h; Potency, µM, for the others: max response, negative = inhibition, actives largely listed as inhibitors; actives 0.93% (n = 400,000)
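Reagent solutions, kept cold and dark, are dispensed first; compounds are then pinned in at 23 nl, plates briefly spun, and incubated 2 h at ambient temperature. Inhibition of VDR–SRC2-3 peptide binding is read by fluorescence polarization.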
TDP1 cell noCPT: qHTS for Inhibitors of human tyrosyl-DNA phosphodiesterase 1 (TDP1): qHTS in cells in absence of CPT; Potency, µM (highest dose often 46.2 µM), inactives show top-dose activity change, negative = growth inhibition, most hits filed as inhibitors; DT40 Tdp1-/- hTDP1 cells, no CPT, ATP luminescence, 48 h; actives 15% (n = 420,000); also: nearly all actives have a fitted effect of over 55% in size
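Readout: luminescence from CellTiter-Glo after 30 min in the dark at RT. Cells: DT40 Tdp1-/- with stable hTDP1, 400/well. Exposure: compounds alone, ≥48 hr, 37 °C.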
DT40 TDP1 CPT: growth inhibition of DT40 Tdp1-/-;hTDP1 cells with camptothecin (screen for TDP1 inhibitors). chicken DT40 Tdp1-/-;hTDP1 cells + 20 nM CPT, ATP luminescence, 48 h. Potency, µM (titrated, usually from 46.2 µM), for inactives: at the highest dose activity change, negative = growth inhibition, usual class: inhibitors. actives 12% (n = 420,000); also: nearly all actives have a fitted effect of over 55% in size
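Chicken DT40 Tdp1-/- cells complemented with human TDP1, 400 cells/well, exposed to compounds plus 20 nM camptothecin for at least 48 h at 37 C; viability read as ATP content by CellTiter-Glo luminescence.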
Active calls of the source: *; ? = inconclusive; nt = not tested or not shown; [ ] = remark or other dose. Sampled rows, rich in hits. Any-hit rate of the full collection: about 18%. Calls follow the shape of the dose curve; as a rule, active = well fitted curve in the direction sought with a large enough effect; inconclusive = small, poorly fitted or top-dose-only effect, or another doubt; inactive = no such curve, though single readings can be large; an effect the other way counts as inactive or inconclusive. % is scaled to controls: 0 for no effect and ±100 for the full control effect; potency is read from the fitted curve at half-maximal effect.

SMILES	TDP1 inh	GCN5L2 inh	PLK1 PBD block	VDR inhibitor	TDP1 cell noCPT	DT40 TDP1 CPT
CC(C)CC(N)c1csc(NC(=O)Nc2ccccc2Cc2ccccc2)n1 (stereo unspecified)	nt	nt	-2%	nt	12µM*	12µM*
COC(=O)c1cccc(NC(=O)/C=C/c2ccc([N+](=O)[O-])cc2)c1	5%	1%	-8%	13%	?	-5%
COC(=O)c1ccc2c(c1)N(CC(=O)Nc1cccc(Cl)c1C)C(=O)c1ccccc1S2	-2%	-14%	nt	17%	nt	nt
Cc1cnc(-c2nc3ccccc3n2C(C(=O)NC(C)(C)C)c2ccncc2)cn1 (stereo unspecified)	nt	nt	-6%	nt	-16%	-13%
c1ccc2c(c1)oc1c(Nc3ccc(CN4CCOCC4)cc3)ncnc12	3%	-9%	1%	3%	15µM*	?
CCOc1ccccc1N1CCN(C(=O)c2c(C)noc2C)CC1	2%	-6%	-3%	-11%	-14%	-26%
O=C(O)C1CCCN1c1nc(-c2ccc(Cl)c(Cl)c2)cc(C(F)(F)F)n1 (stereo unspecified)	1%	-9%	-17%	?	21µM*	15µM*
COc1ccccc1NC(=O)c1ccccc1-c1nc(-c2ccccc2OC)no1	0%	-2%	-8%	-6%	6.3µM*	14µM*
CC1=Nc2ccccc2/C1=C/c1ccc(N(C)C)cc1	nt	nt	nt	nt	18µM*	-96%
COc1ccccc1CNc1ncccn1	nt	-9%	-16%	-4%	0%	23%
CCOC(=O)C1CCN(C(=O)COC(=O)CSc2ccc([N+](=O)[O-])cc2)CC1	0%	-1%	?	?	-28%	-20%
CCc1oc(C(=O)O)cc1CN(CC)CC	4%	nt	-8%	-4%	2%	-5%
Nc1nc2cc(Cl)ccc2cc1C(=O)NCCCc1ccccc1	nt	nt	-1%	nt	15µM*	?
CC[C@]12c3[nH]c4cc(CCC(=O)N(C)C)ccc4c3CCN1C(=O)[C@@H](CC(=O)NCC13CC4CC(CC(C4)C1)C3)C[C@@H]2C(=O)N1CCN(C(=O)c2ccco2)CC1	1%[56.1 µM]	-6%	-3%	-7%	16µM*	?
Cc1ccc(Nc2nc(NCCO)nc3c2cnn3C)cc1Cl	nt	-4%	19µM*	?	15µM*	21µM*
O=C(NC1CCN(Cc2ccccc2)CC1)c1cc(S(=O)(=O)Nc2ccc(F)cc2)ccc1Cl	0%	-25%	-6%	1%	15µM*	23µM*
NC(c1csc(Nc2ccc(C(F)(F)F)cn2)n1)C1CCCCC1 (stereo unspecified)	nt	nt	-4%	nt	21µM*	23µM*
Cc1ccc(CNC(=O)c2ccc3c(c2)NC(=O)C(CS(=O)(=O)Cc2ccc(F)cc2)N3)cc1 (stereo unspecified)	0%	0%	nt	11%	?	?
COc1ccc(-n2c(-c3ccccc3)c[n+]3c2CCC3)cc1	nt	2%	2%	-5%	2.3µM*	2.1µM*
COc1ccc(-c2cc(NC=O)c3ncc(-c4cccc(OC)c4)n3c2)cc1	nt	nt	?	nt	5.2µM*	5.8µM*
CCOc1ccc(NS(=O)(=O)c2ccc(OC)c(C)c2)cc1	7%	-1%	1%	-1%	?	?
CN(C(=O)c1ccc(-c2ccccc2)cc1)C1CCCCC1	nt	nt	1%	-13%	?	?
